SW480 rerep – inducers of DNA re-replication in SW480 colon cancer cells; SW480 DNA re-replication, Hoechst DNA content imaging, 48 h; Potency, µM (doses to about 46.1 µM), without a hit: top-dose re-replication activation, most hits filed as activators; 1.8% of 340,000 active; further: % of control where 0% means no effect; nearly all actives have a fitted effect of over 55% in size
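Hoechst fluorescence of nuclei (405 nm excitation, 500-530 nm emission) measured by plate-scanning imager after 48 hr compound exposure at 37 C; re-replication scored as increased number of nuclei with elevated intensity.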
Mito fusion yeast – blocks mitochondrial division or promotes mitochondrial fusion; S. cerevisiae fusion-defective mutant growth rescue, CellTiterGlo 48 h; Potency, µM (series often up to 46.1 µM), without a hit: at the top dose growth rescue (activation), usual class: activators; 0.23% of 320,000 active; AID 485298; further: % of control where 0% means no effect; nearly all actives have a fitted effect of over 45% in size
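S. cerevisiae fusion-defective temperature-sensitive mutants (e.g. fzo1-1, mgm1-5) grown 48 h at 37C in YPEG (ethanol/glycerol non-fermentable) medium with 23 nl compound per well; growth rescue read as CellTiterGlo luminescence.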
MCF10A rereplic – induces DNA re-replication in MCF 10a normal breast cells. 2.9% of 350,000 active. Potency, µM (doses to about 46.1 µM), for the others: at the highest dose activity, positive = re-replication, usual class: activators. MCF 10A DNA re-replication, Hoechst nuclear intensity, 48 h; further: % of control where 0% means no effect; nearly all actives have a fitted effect of over 50% in size
Integrin act MD – activates integrin-mediated alleviation for muscular dystrophy; alpha7betagal myoblasts, beta-gal FDG fluorescence, 48 h; Potency, µM (series often up to 38.3 µM), inactives show at the highest dose activation, usual class: activators; 0.064% of 350,000 active;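 further: 100% = response of the positive control SU9516; nearly all actives have a fitted effect of over 60% in size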
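alpha7betagal+/- myoblasts (passage 13, 250/well) treated 48 h at 37C with compounds at 1:260 dilution of DMSO stock. Lysed, then beta-galactosidase activity read as FDG fluorescence (ex 480/em 540) after 30 min, with pre-read for autofluorescence.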
AT treatment – potential ataxia-telangiectasia treatments restoring KAP-1 phosphorylation. AID 485349. Potency, µM (top dose mostly 57.5 µM), for inactives: at the top dose activation, hits mostly activators. 0.19% of 320,000 active. F2112 A-T fibroblasts, KAP-1 phosphorylation AlphaLISA; neocarzinostatin DNA damage 30 min before lysis; further: % of control where 0% means no effect; nearly all actives have a fitted effect of over 45% in size
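hTERT-immortalized A-T patient fibroblasts (F2112), 500 cells/well in OPTI-MEM, 1% FBS, got compounds for 60 min, then NCS for 30 min at 37C. Lysates were then assayed for phospho-KAP-1 by AlphaLISA (anti-pKAP1 donor, anti-KAP1 acceptor beads), 6 hr at 25C.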
* = called active by the depositor; ? = inconclusive; . = no result shown; ! = not confirmed by another sample; [ ] = another dose, or the depositor's remark. Rows were chosen to be rich in hits. Some 4.2% of all compounds tested hit in one or more screens of this group. The call rests on the fitted dose curve; in most records, active means well fitted activation curve with a large enough effect; inconclusive means small, poorly fitted or top-dose-only effect; inactive means no such curve, though single readings can be large or run the other way. Potency means the concentration at half of the fitted maximal effect.

SMILES	SW480 rerep	Mito fusion yeast	MCF10A rereplic	Integrin act MD	AT treatment
CCCCn1c(N)c(N(CCOC)C(=O)CC(NC(=O)c2ccccc2)c2ccccc2)c(=O)[nH]c1=O (stereo not drawn)	-8%	5%	0%	-15%	-1%
CC(=O)Nc1cccc(NC(=O)CSc2ncc(-c3ccc(Cl)cc3)n2Cc2ccco2)c1	-14%	?	16µM*	-37%	-9%
COc1ccc(-c2noc(C)c2-c2ccc3ccccc3n2)c(O)c1	4.6µM*	12%	?	21%	1%
Cc1ccc(S(=O)(=O)Nc2ccccc2N2CCOCC2)cc1	?	4%	?	0%	1%
Cc1cc(C(=O)N/N=C/c2c(C)nn(-c3ccccc3)c2C)n[nH]1	-4%	0%	3%	-8%	-5%
CCC(C)NC(=O)COC(=O)c1oc2ccccc2c1CSc1ccc(Cl)cc1 (stereo not drawn)	0.92µM*	2%	-1%	-12%	3%
CC(=O)c1ccc(OCC(=O)Nc2cccc(C(=O)Nc3c(C)n(C)n(-c4ccccc4)c3=O)c2)cc1	-9%	.	-5%	2%	.
Cc1ccc(CCNC(=O)c2nn(C)c3c2CS(=O)(=O)c2ccccc2-3)cc1	?	15%	1%	30%	3%
O=C1C=CC(=O)N1c1ccccn1	0%	.	-24%	0%	.
CCOc1cc(-c2cc(-c3ccc(C)cc3)nc(N)c2C#N)ccc1O	16µM*	11%	21µM*	-30%	-3%
Cc1ccc2c(=O)n3c(nc2c1)C(CC(C)C)NC(=O)c1cccnc1-3 (stereo not drawn)	.	.	.	13%	.
CN(CC(=O)Nc1cccc(F)c1)C(=O)Cc1ccsc1	.	.	.	4%	.
COc1ccc(C(=O)N/C(=C\c2ccc(Cl)cc2)C(=O)NCc2ccncc2)cc1	.	.	.	24%	.
COc1cc(OC)cc(C(=O)Oc2c(CN3CCOCC3)cc(Cl)c3cccnc23)c1	?	4%	-3%	-50%	5%
CCOc1ccc(C(CCc2ccccc2)NC(=O)c2ccccc2OC)cc1OCC (stereo not drawn)	?	21%	21µM*	-7%	0%
CCOc1ccc(Nc2oc(-c3cccc(Cl)c3)nc2C#N)cc1	?	-1%	16µM*	-23%	.
O=C(CCCN1CCC(C(=O)c2ccc(F)cc2)CC1)c1ccc(F)cc1	-25%	-12%	21µM*!	-31%	0%
COc1ccc(C2=Cc3ccc(OC(C)=O)cc3OC2)cc1	5%	.	?	-17%	.
Cc1ccc(N(C(=O)c2csnn2)C(C(=O)NC(C)(C)C)c2ccncc2)cc1 (stereo not drawn)	18µM*	0%	9.2µM*	2%	-2%
CCOC(=O)c1cc2c(ccn2C)n1Cc1cc(C)ccc1C	12%	4%	8%	-8%	5%
Cc1cccc(/C=N/Nc2ccc3ccccc3n2)c1	-2%	-11%	21µM*	-17%	11%
O=C(CCl)Nc1ccc(N2CCCCCC2)cc1	21µM*	?	15µM*	-50%	-9%
CC1=CC(C)(C)N2C(=O)C(=O)c3cc(OC(=O)c4ccco4)cc1c32	1.3µM*	-8%	?	-38%	-2%
CC(=O)N/C(=C\c1ccccc1)C(=O)OCC(=O)c1c(N)n(C)c(=O)n(C)c1=O	-3%	.	-2%	4%	-6%
O=[N+]([O-])c1cccc(-c2cn3nc(-c4ccccc4)c(-c4ccccc4)nc3n2)c1	5.8µM*	-2%	?	18%	2%
SMILES	SW480 rerep	Mito fusion yeast	MCF10A rereplic	Integrin act MD	AT treatment
COc1ccc(C(=O)Nc2cccc(C(C)=O)c2)cc1S(=O)(=O)N1CCOCC1	-5%	1%	2%	9%	12%
OCCC#Cc1ccc(CN2CCN(C3CCCCC3)C(CCO)C2)cc1 (stereo not drawn)	-5%	3%	1%	10%	3%
O=C(CCCN1C(=O)/C(=C/c2ccccc2Cl)SC1=S)NNC(=O)c1ccncc1	-31%	-4%	13µM*	-26%	-12%
Cc1ccc(C(=O)O/N=C(\N)Cc2ccc([N+](=O)[O-])cc2)c(Cl)c1	?	-18%	18µM*	21%	-3%
COC(=O)C1N[C@@H]([C@@H](NC(=O)COc2ccccc2)C(=O)NCc2ccsc2)SC1(C)C (stereo partly drawn)	4%	.	?	24%	.
COc1cccc(-c2nc(=S)c3c(n2Cc2ccco2)CCCC3)c1	14%	0%	21µM*	-32%	-2%
Cc1cccc(C)c1OCC(O)Cn1c2ccccc2c2ccccc21 (stereo not drawn)	?	-22%	21µM*	-41%	17%
O=C(CCCN1CCC(O)(c2cccc(C(F)(F)F)c2)CC1)c1ccc(F)cc1	-23%	23µM*!	11%	.	1%
O=C(CSc1c2c(nc3cc(Cl)ccc13)CCCC2)NCCN1CCOCC1	?	4%	?	-34%	3%
CN1C(=O)/C(=C/c2cccc(Cl)c2)Sc2ccc(C(=O)N3CCCC3)cc21	?	-12%	?	8%	3%
Cc1ccc(S(=O)(=O)c2cc3ccc(O)cc3oc2=O)cc1C	2.3µM*	2%	2.3µM*	17%	20µM*
CN1CCN(CCCN2c3ccccc3Sc3ccc(C(F)(F)F)cc32)CC1	?	-50%	23µM*	-56%	-2%
CC(C)(C)N1C(=O)Cc2c1nc(N)c1c(N)nc(N3CCCCC3CO)c(C#N)c21 (stereo not drawn)	8%	-11%	15µM*	-14%	29%
O=C1c2ccccc2C(=O)c2[nH]c(=O)[nH]c21	1.3µM*	-45%	?	-73%	4%
Cc1ccc(C(=O)NC(C(=O)NC2CCCC2)c2ccccc2)cc1 (stereo not drawn)	2%	2%	-1%	2%	3%
COc1ccc(CCn2c(N)c(C#N)c3nc4ccccc4nc32)cc1OC	?	-9%	?	-7%	6%
CCOC(=O)/C(=C\c1cccnc1)C(=O)c1cc(C(C)=O)c(Nc2ccccc2)s1	3.7µM*	3%	2.9µM*	-42%	-5%
COc1cccc(CNC(=O)c2ccc(F)c(S(=O)(=O)N3CCCCC3)c2)c1	.	.	.	0%	.
COc1ccc2nc(NCc3ccc(OC)c(OC)c3OC)sc2c1	7%[1.84 µM]	.	-17%	0%	.
Cc1nc2ccc(NC(=O)c3ccccc3)cc2s1	5%	-3%	3%	-25%	-4%
O=C1c2cccc3c([N+](=O)[O-])ccc(c23)C(=O)N1Cc1cccnc1	?	1%	18µM*	-106%	-4%
CCCCCCCCOC(=O)c1c(CSC(=N)N)n(C)c2cc(Br)c(OC(C)=O)cc12	?	-1%	3.3µM*	-6%	-3%
COc1ccc(C(=O)c2cc(OC)c(OC)c(OC)c2)cc1OC	3.7µM*	.	3.7µM*	-15%	.
Cc1c(NC(=O)CSCc2ccco2)c(=O)n(-c2ccccc2)n1C	-30%	-2%	-8%	0%	-2%
COc1ccc(-c2csc(N3CCN(C(=O)c4ccco4)CC3)n2)cc1	-3%	-2%	27%	-23%	1%
